Laboratory results taken from publication PMC4336329 (PLoS ONE, 2015).
The whole screen tested about 310,000 compounds, of which about 14,000 (4.5%) showed an effect of 50% or more. The effect is printed as a negative number. The sample as a whole holds a higher share of strong results than the screen did.

Biological target: human ether-à-go-go-related gene (hERG) potassium channel (human, UniProt Q12809)
Experiment: primary screen, population patch clamp on CHO cells stably expressing hERG; higher = less effect of the substance
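Also: peak tail current of the secondary pulse compared with the same well before compound.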

human ether-à-go-go-related gene (hERG) potassium channel, sequence (Q12809 whole entry, looked up): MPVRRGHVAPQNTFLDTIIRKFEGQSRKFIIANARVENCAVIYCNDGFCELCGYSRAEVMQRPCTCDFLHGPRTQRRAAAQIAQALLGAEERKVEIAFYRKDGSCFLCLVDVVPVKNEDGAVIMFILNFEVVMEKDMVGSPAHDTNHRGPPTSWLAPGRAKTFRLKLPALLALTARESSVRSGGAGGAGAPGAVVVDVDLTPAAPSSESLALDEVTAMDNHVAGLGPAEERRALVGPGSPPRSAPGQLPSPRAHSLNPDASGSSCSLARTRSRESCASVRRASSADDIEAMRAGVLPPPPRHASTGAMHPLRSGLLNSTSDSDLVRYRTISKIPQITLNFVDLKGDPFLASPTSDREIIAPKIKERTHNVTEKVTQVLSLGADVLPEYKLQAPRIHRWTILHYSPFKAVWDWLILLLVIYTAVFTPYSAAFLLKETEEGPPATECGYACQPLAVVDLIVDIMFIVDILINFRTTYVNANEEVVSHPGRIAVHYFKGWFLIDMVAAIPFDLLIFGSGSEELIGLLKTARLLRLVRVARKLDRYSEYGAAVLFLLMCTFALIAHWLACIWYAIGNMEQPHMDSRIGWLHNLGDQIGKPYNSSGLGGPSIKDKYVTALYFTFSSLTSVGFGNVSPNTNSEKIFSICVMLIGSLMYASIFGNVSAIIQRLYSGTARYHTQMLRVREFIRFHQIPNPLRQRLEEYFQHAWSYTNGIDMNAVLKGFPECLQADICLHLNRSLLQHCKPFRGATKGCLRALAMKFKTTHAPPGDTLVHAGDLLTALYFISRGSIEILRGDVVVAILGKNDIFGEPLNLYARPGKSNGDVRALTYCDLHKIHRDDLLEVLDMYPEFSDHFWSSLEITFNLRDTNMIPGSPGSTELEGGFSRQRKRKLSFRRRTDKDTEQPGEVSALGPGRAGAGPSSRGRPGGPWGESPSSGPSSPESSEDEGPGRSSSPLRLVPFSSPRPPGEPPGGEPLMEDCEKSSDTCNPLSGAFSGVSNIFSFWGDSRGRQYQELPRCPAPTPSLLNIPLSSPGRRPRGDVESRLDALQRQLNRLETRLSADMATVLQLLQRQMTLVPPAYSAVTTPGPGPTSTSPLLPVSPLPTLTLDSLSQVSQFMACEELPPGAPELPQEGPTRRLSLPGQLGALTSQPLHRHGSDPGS

Row | Structure (SMILES) | hERG current change (%, negative = inhibition) at 10uM [%]
1 | CCOC(=O)N1CCN(C(=O)COc2cc(=O)n(CC)c3ccccc23)CC1 | -17
2 | COc1ccc(NC(=O)CCS(=O)(=O)c2ccc3c(c2)CCCN3C(C)=O)cc1 | 9.92
3 | CCCc1oc(C(=O)O)cc1CN.Cl | 5.96
4 | OCCC1CN(Cc2ccc3nsnc3c2)CCN1C1CCCC1 (stereo not shown) | -25
5 | Cc1ccccc1C(=O)N1CCC(C(=O)N2CCCc3ccccc32)CC1 | -1.08
6 | O=C(COC(=O)c1cc(S(=O)(=O)N2CCCC2)ccc1O)Nc1ccc(S(=O)(=O)N2CCOCC2)cc1 | 23.6
7 | Cc1cccc(Nc2ncnc(N)n2)c1 | 15.6
8 | CCCOc1ccc(C2=CSC3=NCCN23)cc1[N+](=O)[O-] | -73.6
9 | CCOC(=O)C1CCCN(Cc2ccc(OCC)cc2)C1 (stereo not shown) | -42.9
10 | O=C(Nc1ccccn1)c1ccc2c(c1)S(=O)(=O)c1ccccc1C2=O | 6.46
11 | O=c1[nH]c(=O)n(Cc2ccc(Oc3ccccc3)cc2)cc1Br | -1.61
12 | COc1ccc(Cn2nnnc2C(c2cc3cccc(C)c3[nH]c2=O)N2CCOCC2)cc1 (stereo not shown) | -43.6
13 | C=CCOc1ccc(CN(C)c2ccc(S(=O)(=O)N3CCN(C)CC3)cc2[N+](=O)[O-])cc1 | 6.82
14 | Cc1ccc(S(=O)(=O)N2CCCCC2)cc1NC(=O)Cn1ccsc1=N.Cl | -33.7
15 | Cc1cc(C[n+]2ncsc2N)c2ncccc2c1.[Br-] | -33.8
16 | COc1ccc(-c2nn(-c3ccccc3)cc2CO)cc1 | 4.56
17 | CCCn1cc(SCC(=O)NCC2CCCO2)c2ccccc21 (stereo not shown) | 4.17
18 | CC(=Nc1ccc2c(c1)nc(CO)n2C)C1=C(O)CC(C)(C)CC1=O | 2.09
19 | Cc1cc(NC(=O)NC(=O)c2ccccc2F)no1 | 13.7
20 | Cc1ccc(CNC(=O)CCSCCC(=O)NCc2ccc(C)cc2)cc1 | 7.08
21 | O=C(COC(=O)CNC(=O)c1ccccc1F)NCC(F)(F)F | 9.36
22 | Cc1cccc(C(=O)NCC(c2ccc(F)cc2)N2CCOCC2)c1 (stereo not shown) | -2.49

Row | Structure (SMILES) | hERG current change (%, negative = inhibition) at 10uM [%]
23 | O=C(COc1ccc(Cl)cc1)NC1CCSC1=O (stereo not shown) | -16.8
24 | CS(=O)(=O)NCc1nnc(SCC(=O)NC2CCCCC2)n1-c1ccc(F)cc1 | 11.6
25 | CCOC(=O)c1c(CNc2ccncc2)n(C)c2cc(Br)c(O)cc12.Cl | 18.8
26 | Cc1cccc(NC(=O)NCC2CC2)c1 | 4.74
27 | COCCNS(=O)(=O)c1ccc(OCC(=O)N2CCc3ccccc3C2)c(Cl)c1 | -43.5
28 | Cc1cc(C(=O)N2CCN(c3ccccc3)CC2)no1 | -0.965
29 | CCc1nnc(NS(=O)(=O)c2ccc(NC(=O)c3ccccc3OC)cc2)s1 | 18.5
30 | Cc1cccc(NC(=O)CN(C)CC(=O)NC(c2ccccc2)c2ccccc2)c1C | -30.5
31 | COCCCNC(=O)C(=O)N/N=C/c1ccc(OCC(=O)Nc2cccc(Cl)c2C)c(OC)c1 | -0.6
32 | CCOc1ccccc1NC(=O)CSc1nnc(-c2ccco2)n1Cc1ccco1 | -63.4
33 | CN(Cc1cn(Cc2ccccc2)nc1-c1ccc2c(c1)OCO2)Cc1nccn1C | -32.7
34 | CSCCC(NC(=O)c1ccc(Cl)cc1Cl)C(=O)NNC(=O)c1csc(N2CCOCC2)n1 (stereo not shown) | -56.8
35 | Cc1cc(NC(=S)N(CCN2CCOCC2)Cc2ccccc2F)ccc1Cl | 24.1
36 | CCCCN(C)C(=O)c1nc2ccccn2c1CN1CCN(C/C=C/c2ccccc2)CC1 | -83.9
37 | CC(C)Cn1c(N)c(C(=O)COC(=O)c2cnc(Cl)c(Cl)c2)c(=O)n(C)c1=O | -71.1
38 | CCn1c(NCc2ccco2)nc2c1c(=O)n(C)c(=O)n2C | -10.7
39 | COc1ccccc1-c1coc2c(CN3CCN(CCO)CC3)c(O)ccc2c1=O | 17.7
40 | O=C(CSc1nnc(-c2ccc(OC(F)F)cc2)o1)N1CCOCC1 | -57
41 | CCOC(=O)N1CCC(NC(=O)C(NS(=O)(=O)c2ccc3c(c2)CCN3C(=O)CC)C(C)C)CC1 (stereo not shown) | -6.47
42 | COc1ccccc1Nc1nc(N)nc(CN2CCOCC2)n1 | 10.1
43 | O=C1C2CSCN2C(=O)CN1CCCN1CCN(C(c2ccccc2)c2ccccc2)CC1 (stereo not shown) | -53.6
